Screening results from PubChem.
In the library only some 1.6% were active in any assay of this set; here they are far more common.
PABP polyA inh – PABP poly(A) RNA binding inhibitors, primary screen, biochemical, fluorescence polarization, uHTS | Polyadenylate-binding protein 1 (Homo sapiens), P11940 | actives 1% (n = 290,000) | inhibition, % at 35 µM | AID 2014, 2009;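 further: calls also rest on retests at 20 µM and on dose response follow-up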
PERK inh – block of dimerizer-induced PERK translation repression, primary screen, PERK inhibitor project, CHO PERK-DD cells, SEAP luminescence, HTS; CHO PERK-DD fusion, SEAP luminescence translation reporter; actives 0.17% (n = 220,000); inhibition, % at 5.6 µM; Eukaryotic translation initiation factor 2-alpha kinase 3 (Homo sapiens), Q9NZJ5;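 active means inhibition above the mean inhibition of all tested compounds plus 3 SD, set separately per screening campaign, cut at about 2.9% in these data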;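 further: PERK kinase domain activated by AP20187 dimerizer at 100 nM; 0% = DMSO with dimerizer and 100% = rapamycin at 8.4 µM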
MLLE-PAM2 inh – inhibitors of PABP1 MLLE–PAM2 peptide binding, primary screen, biochemical, fluorescence polarization, FITC-PAM2, GST-MLLE; Polyadenylate-binding protein 1 (Homo sapiens), P11940; inhibition, % at 20 µM; actives 0.36% (n = 360,000); AID 588489, 2011; in the data active means inhibition above about 35%, passing the limit was not always enough;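 further: plate controls were DMSO wells with GST-MLLE for no effect and wells lacking GST-MLLE protein for full effect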
eIF4H inh – human eIF4H binding inhibitors, primary screen, translation initiation inhibitor project, biochemical, uHTS, fluorescence polarization; Eukaryotic translation initiation factor 4H (Homo sapiens), Q15056; eIF4H fluorescence polarization binding assay; inhibition, % at 35 µM; actives 0.94% (n = 290,000); AID 2012, 2009;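 further: calls also rest on retests at 20 µM and on dose response follow-up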
eIF4E 4G PPI – eIF4E–eIF4G protein interaction inhibitors, primary screen, biochemical, uHTS, TR-FRET, eIF4GI fragment. TR-FRET eIF4E-eIF4GI(517-606) binding, 2 h. inhibition, % at 21.7 µM. actives 0.37% (n = 220,000). AID 782, 2007;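 active means inhibition above about 30%, limit read from the data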;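 further: 0% = full FRET control wells and 100% = background wells lacking eIF4GI fragment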
* marks the source's active call; other numbers are inactive results; u = inconclusive; x = not tested or not shown; + = active, no number. Unless noted, how the calls were made is not given here.

SMILES | PABP polyA inh | PERK inh | MLLE-PAM2 inh | eIF4H inh | eIF4E 4G PPI
Cc1ccc(NC(=O)CCSc2nnc(C)s2)cc1 | 45 | 2.9* | -23 | -1 | 8
O=C(c1ccccc1)N1CCSC1=S | 0 | 3.0* | 5 | -3 | -3
NC(=O)c1sc2nc3c(c(-c4ccco4)c2c1N)CCC3 | 83* | 0 | 16 | 97* | 5
Cc1ccc(-n2c(N)c(-c3nc4ccccc4n3C)sc2=S)cc1 | -8 | 1 | 9 | 13 | -5
COC(=O)c1sc(NC(=S)NC(=O)c2ccccc2)nc1C | -10 | 1 | 28 | 2 | -2
Cc1cc(C(=O)CN2C(=O)c3ccccc3C2=O)c(C)n1Cc1cccs1 | -2 | 0 | -26 | 24 | -3
Cc1ccc(NC(=O)CN2C(=O)N/C(=C/c3cc(C)n(-c4ccc(C(=O)O)cc4)c3C)C2=O)cc1 | -2 | 1 | -6 | 71 | 27
CCOC(=O)CCc1ccc(NC(=O)/C=C/c2ccc([N+](=O)[O-])o2)cc1 | x | x | -34 | x | x
Cc1ccc[n+](-c2nc([O-])sc2/C=N/Nc2ccc([N+](=O)[O-])cc2)c1 | 83 | 0 | 60* | 117 | 6
CC(=O)NC(=S)Nc1ccccc1C(=O)Nc1ccccc1 | 8 | 0 | 32 | 8 | -6
COc1ccc(CC(NC(C)=O)C(=O)NC2CCN(C(=O)c3cc(OC)c(OC)c(OC)c3)CC2)cc1 (stereo unspecified) | 8 | 2 | -2 | -8 | 0
CCOC(=O)C1=CN(Cc2cccc(F)c2)S(=O)(=O)NC1CCc1ccccc1 (stereo unspecified) | x | x | 1 | x | x
Cc1ccc(S(=O)(=O)N2CCOCC2)cc1NC(=O)CNC1CCCC1 | 3 | 0 | 9 | 8 | -6
Cc1ccc(C(=O)CNc2cccc([N+](=O)[O-])c2)cc1 | -8 | 1 | 41* | 52 | -2
CCC[N+](CC#CCO)(CC#Cc1ccccc1)CCC | 2 | -1 | -1 | -3 | 91*
CCOC(=O)C1=C(Nc2ccccc2)OCC1=O | 0 | 1 | 16 | 2 | 2
Cc1cnc(CNC(=O)CC2C(=O)NCCN2Cc2ccccc2F)cn1 (stereo unspecified) | 39 | x | 15 | 53 | x
CCCCC1=CC2=CC(=O)C(C)(OC(=O)CC)C(=O)C2=CN1C1CCCCC1 (stereo unspecified) | 33 | x | -5 | 17 | 0
O=c1c2cc(F)ccc2sn1-c1ccccc1 | x | x | 19 | x | x
COc1ccc(C2=NN(C(=O)CCCC(=O)O)C(c3cn(-c4ccccc4)nc3-c3ccccc3)C2)cc1 (stereo unspecified) | 1 | 0 | -7 | 74* | -5
Clc1ccc(-c2cn3cccnc3n2)cc1 | 4 | 0 | -3 | 2 | -2
CC(=O)Nc1ccc(NCN2C(=O)C3C4CCC(C4)C3C2=O)cc1 (stereo unspecified) | -2 | 0 | 5 | 2 | 4
O=C(O)C[C@@H]1C(=O)O[C@@H]2C(COC(=O)c3cc(O)c(O)c(O)c3)O[C@@H](OC(=O)c3cc(O)c(O)c(O)c3)[C@@H](OC(=O)c3cc(O)c(O)c4c3[C@H]1[C@H](O)C(=O)O4)[C@H]2OC(=O)c1cc(O)c(O)c(O)c1 (stereo partly specified) | 91* | x | x | 87* | 38*
CSc1ccc(Cn2c(C)c(C(=O)NCc3ccc(F)cc3)sc2=O)cc1 | x | x | 2 | x | x
Cc1cc(=O)n(-c2ccc(O)cc2)[nH]1 | -6 | 0 | 10 | -2 | 2
SMILES | PABP polyA inh | PERK inh | MLLE-PAM2 inh | eIF4H inh | eIF4E 4G PPI
NNC(=O)c1nc[nH]c1C(=O)Nc1ccccc1[N+](=O)[O-] | 66* | 0 | 6 | 55* | 1
O=C(c1coc(=O)c(Br)c1)N1CCC(C(O)(c2ccccc2)c2ccccc2)CC1 | 6 | 1 | -22 | 6 | 5
COc1ccc(N(CC(=O)Nc2cc(C)ccc2C)S(=O)(=O)c2c(C)noc2C)cc1 | -9 | x | 13 | 8 | x
CCCc1cc(=O)oc2cc(OC3CCCCC3=O)ccc12 (stereo unspecified) | 90* | x | -2 | 89* | x
Cc1ccc(NC(=O)CN2C(=O)N/C(=C/c3cc(C)n(-c4cccc(C(=O)O)c4)c3C)C2=O)cc1 | 26* | 0 | 18 | 86* | 35*
O=C(c1ccccc1)N1CCN(C(=O)c2nn3c(C(F)(F)F)cc(-c4ccco4)nc3c2Br)CC1 | 15 | x | -9 | 69* | x
Cc1ccc(CN2C(=O)N/C(=C\c3cccn3-c3cccc(C(=O)O)c3)C2=O)cc1 | 2.6* | 0 | 7 | 90 | 6
Cc1ccc(/C=C2/C(=N)N3N=C(CC(=O)N4CCCC4)SC3=NC2=O)o1 | 14 | x | -12 | -11 | x
O=C(CCCCCN1C(=O)[C@@H]2Cc3ccccc3CN2C1=O)N[C@@H](Cc1ccc(O)cc1)C(=O)O | 4 | x | -2 | -6 | x
Nc1cc2c(cc1[N+](=O)[O-])OCO2 | 41* | 1 | 2 | 84 | 16
CCOC(=O)Cc1cc(=O)c2c(=O)n(-c3ccccc3)[nH]c2[nH]1 | 54* | 1 | -8 | 6.0* | 5
O=C(O)C1Cc2ccccc2CN1S(=O)(=O)/C=C/c1ccccc1 (stereo unspecified) | -7 | 0 | 7 | -4 | 2
CCN1C(=O)[C@@H]2[C@@H](c3ccc(SC4CCCCC4)cc3)N3CCC[C@@]3(C(=O)OC)[C@@H]2C1=O | x | x | 40* | x | x
CCCCc1ccc(-c2csc(/C(C#N)=C\c3ccco3)n2)cc1 | -11 | 2 | -62 | 55* | 0
CN1/C(=C\C(=O)c2cccc([N+](=O)[O-])c2)Sc2ccccc21 | -2 | x | 39* | 11 | x
CC1C2(C)OCC(C#N)(C(=N)O2)C1(C#N)C#N (stereo unspecified) | 36* | 0 | x | 63* | 4
COc1ccc2c(c1)c(C(O)CN1CCN(Cc3ccc4c(c3)OCO4)CC1)c(C)n2C (stereo unspecified) | 17 | -1 | 0 | 10 | -3
CCOC(=O)N1CCN(C(=O)c2ccc3c(=O)n(CCC4=CCCCC4)c(=S)[nH]c3c2)CC1 | 5 | 0 | -68 | -3 | 6
COC(=O)C1=C(C)C(c2ccc(OC)cc2)NC(=O)N1 (stereo unspecified) | -7 | 1 | 0 | -12 | 3
Cc1cc(NC(=O)CSc2nc(=O)cc(N)n2-c2ccc(Cl)cc2)no1 | 5 | 0 | 6 | -9 | -4
C(=N\C(/N=C/c1ccco1)c1ccco1)/c1ccco1 | 108* | 0 | 12 | 103* | 3
N#Cc1ccsc1NC(=O)c1cccc(-n2cnnn2)c1 | 38* | x | -83 | 67 | x
CCCSc1nc(C)c(-c2csc(C(C#N)=C3CCCC3)n2)cc1C#N | 8.1* | 2 | -27 | 59* | 10
C=CCn1c(SCC(=O)NCCO)nc2sc(C)c(C)c2c1=O | -15 | 0 | -18 | -5 | -1
CCNc1cc2oc(=O)c(CN3CCOCC3)c(C)c2cc1C | u | 0 | 48* | u | 0
O=C(/C=C/c1ccco1)NC(=S)Nc1ccc(N2CCCC2)cc1 | 1.9* | 0 | 36* | 93* | 4
Cc1c(C#N)c(NC(=O)CCl)n(Cc2cccs2)c1C | + | 0 | 6 | 74* | 4
CCc1ccc(C2C(C#N)=C(N)C(C#N)(C#N)C3=CCC(C(C)(C)C)CC32)cc1 (stereo unspecified) | 32 | -1 | 48 | 84* | -4
